Sampled rows, rich in hits. Any-hit rate of the full collection: about 11%.
IMPase Li inh – cell-permeable IMPase inhibitors with lithium potentiation | CHO-M1 cells, IP1 TR-FRET (IP-One), carbachol + lithium | Potency, µM (highest dose often 59.4 µM), for the others: top-dose activity, negative = IMPase inhibition, hits mostly inhibitors | 0.35% of 210,000 active; active = well fitted curve in the direction sought with a large enough effect; inconclusive = small, poorly fitted or top-dose-only effect, or another doubt; inactive = no such curve, though single readings can be large; an effect the other way counts as inactive or inconclusive;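 also: IP1 builds up when IMPase is blocked and the TR-FRET signal falls; potency is read from the fitted curve at half-maximal effect; plate controls were basal vehicle for no effect and high inhibitor control for full effect; nearly all actives have a fitted effect of over 50% in size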
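IP1 accumulation measured by competitive TR-FRET in lysed CHO-M1 cells after 30 min compound exposure at 37C, with a small lithium addition to potentiate weak responses. Hill-equation AC50 from ratio and donor-channel data.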
HPGD inh – inhibitors of human 15-hydroxyprostaglandin dehydrogenase (HPGD) | P15428 | purified HPGD, NADH fluorescence kinetic, PGE2 substrate | Potency, µM, for the others: top-dose activity change, negative = inhibition, usual class: inhibitors | 4.3% of 150,000 active; also: potency is read from the fitted curve at half-maximal effect
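NADH formation kinetics: reaction with 30 uM PGE2 and 1 mM NAD+ (final), 20 nM enzyme, Tris-HCl pH 8 with Tween 20, after 15 min compound preincubation at room temperature. Fluorescence change, last versus first of five reads.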
ALDH1A1 inh – ALDH1A1 (human) enzyme inhibition; Potency, µM (highest dose often 75.3 µM), for inactives: at the highest dose activity, negative = inhibition, usual class: inhibitors; Purified ALDH1A1, NADH fluorescence, propionaldehyde substrate; 7.3% of 220,000 active; P00352; AID 1030;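 also: potency is read from the fitted curve at half-maximal effect; plate controls were no enzyme wells and a reference inhibitor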
Target sequence (P00352 whole entry, looked up): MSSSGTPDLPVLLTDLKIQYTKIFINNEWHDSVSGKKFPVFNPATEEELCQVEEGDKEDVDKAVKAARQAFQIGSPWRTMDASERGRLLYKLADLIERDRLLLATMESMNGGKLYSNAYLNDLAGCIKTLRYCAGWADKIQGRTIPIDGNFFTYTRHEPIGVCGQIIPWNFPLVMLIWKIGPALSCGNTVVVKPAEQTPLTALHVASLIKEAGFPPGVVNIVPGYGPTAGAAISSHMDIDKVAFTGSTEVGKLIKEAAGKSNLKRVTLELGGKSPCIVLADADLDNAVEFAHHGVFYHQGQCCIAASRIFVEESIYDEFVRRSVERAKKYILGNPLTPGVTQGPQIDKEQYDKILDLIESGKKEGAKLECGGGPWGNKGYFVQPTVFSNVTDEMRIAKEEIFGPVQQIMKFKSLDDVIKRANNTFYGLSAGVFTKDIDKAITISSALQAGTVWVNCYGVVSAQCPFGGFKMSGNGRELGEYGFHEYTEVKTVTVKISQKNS
12-hLO inh – blocks human 12-lipoxygenase activity; Potency, µM (titrated, usually from 57.1 µM), inactives show at the highest dose activity change, negative = inhibition, usual class: inhibitors; 0.12% of 150,000 active; purified 12-hLO, xylenol orange hydroperoxide absorbance; AID 1452; active = well fitted curve in the direction sought with a large enough effect; inconclusive = small, poorly fitted or top-dose-only effect, or another doubt; inactive = no such curve, though single readings can be large; an effect the other way counts as inactive or inconclusive; also: potency is read from the fitted curve at half-maximal effect; nearly all actives have a fitted effect of over 55% in size
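Hydroperoxide output read as Fe(III)-xylenol orange absorbance, 573-to-405 nm ratio, after 30 min reaction with 40 uM arachidonic acid. Enzyme: 150 nM purified human 12hLO, 15 min compound preincubation; 25 mM Hepes pH 7.0, room temperature.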
PNC assembly inh – inhibitors of perinucleolar compartment assembly. PC3M PTB-GFP, PNC prevalence imaging, 16 h; active compounds read low. activity change (PNC), negative = inhibition, % at 10 µM. 3.1% of 140,000 active;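 active = readout at or below -70, meaning at least 70% loss of cells showing the perinucleolar compartment, a nuclear body marking cancer cells; inconclusive = readout between -30 and a set limit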;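 also: plate controls were DMSO wells for no effect and camptothecin positive control wells for full effect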
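Read-out is percentage of cells bearing a perinucleolar compartment, from automated 20x imaging of fixed, Hoechst-stained PC3M PTB-GFP cells. Cells were seeded 4 h, then exposed 16 h to compound (23 nl of library stock) in duplicate plates.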
IMPase cell inh – cell-permeable inhibitors of inositol monophosphatase (IMPase); P97697; CHO-M1 cells, IP1 accumulation, HTRF TR-FRET ratio; inhibition (IP1 accumulation), % at 46.1 µM; 120,000 tested, under 10 active; active = well fitted curve in the direction sought with a large enough effect in the signal ratio, not every such curve was filed as active; inconclusive = small, poorly fitted or top-dose-only effect, or a change in a side signal; inactive = no such curve, though single readings can be large or run the other way; the % refers to the signal ratio;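 also: cells stimulated with carbachol in lithium chloride buffer; plate controls were DMSO basal wells for no effect and reference inhibitor wells for full effect; higher means more IMPase inhibition seen as more IP1 and lower FRET ratio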
Target sequence (P97697 whole entry, looked up): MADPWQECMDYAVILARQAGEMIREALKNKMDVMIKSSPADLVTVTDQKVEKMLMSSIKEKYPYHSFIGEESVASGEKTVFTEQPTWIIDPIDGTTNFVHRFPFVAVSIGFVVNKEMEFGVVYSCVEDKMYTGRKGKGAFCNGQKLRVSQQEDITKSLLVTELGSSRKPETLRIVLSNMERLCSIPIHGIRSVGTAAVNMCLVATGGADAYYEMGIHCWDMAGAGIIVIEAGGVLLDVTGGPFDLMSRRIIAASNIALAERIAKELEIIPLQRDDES
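Elevated IP1 in lysates lowers TR-FRET signal (665/620 ratio and 620 channel reported). Cells were CHO-M1, given carbachol (50 uM as added) plus 50mM LiCl, pH 7.4, 30 min, 37C; compounds titrated up to 46 uM; AC50 by Hill equation.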
The depositor's hits bear a star; u = inconclusive; x = no result shown; [ ] = another dose, or the depositor's remark. Unless noted, calls follow the shape of the dose curve; as a rule, active = well fitted inhibition curve with a large enough effect (not every such curve was filed as active); inconclusive = small, poorly fitted or top-dose-only effect, or another doubt; inactive = no such curve, though single readings can be large or run the other way. Unless noted, % is scaled to controls: 0 for no effect and ±100 for the full control effect.

SMILES	IMPase Li inh	HPGD inh	ALDH1A1 inh	12-hLO inh	PNC assembly inh	IMPase cell inh
Cc1ccc2oc3c(c(=O)c2c1)C(c1ccc(OCC(N)=O)cc1)N(Cc1ccc2c(c1)OCO2)C3=O (centres undefined)	x	x	x	x	x	-4.7
Cc1nnc(N2C(=O)C(O)=C(C(=O)c3ccco3)C2c2ccc(C(C)(C)C)cc2)s1 (centres undefined)	u	-5.5%	0.4%	6.5%	-108.6*	-8.5
COc1ccc(NC(=S)N/C(=N/S(=O)(=O)c2ccc(C)cc2)c2ccccc2)cc1	3.9%	x	u	x	x	x
COc1ccccc1CN1CC[C@@]2(CCCN(C(=O)c3cccn3C)C2)C1	26.2%	-4.0%	u	-4.4%	x	x
O=C(COC(=O)C1CCN(S(=O)(=O)c2cccs2)CC1)c1ccccc1	-2.2%	x	-0.3%	x	x	x
Cc1ccc(Cl)cc1N1CCN(CCNC(=O)Nc2ccc(Cl)cc2)CC1	x	x	x	x	x	-3.3
NS(=O)(=O)c1ccc(NC(=O)C2COc3ccccc3O2)cc1 (centres undefined)	14.2%[38.3 µM]	-3.4%	11.1%	2.9%	-6.3	-0.3
O=C(c1ccco1)n1c(=S)nc2ccccn21	8.2%[38.3 µM]	11.2µM*	20µM*	-4.5%	-12.9	2.4
CC(C)c1ccc(SCc2noc(C(=O)NCC3CCCO3)c2C(=O)O)cc1 (centres undefined)	-5.7%[38.3 µM]	7.94µM*	u	3.1%	34.5	9.1
CCC(C)c1ccc(O)c(N)c1 (centres undefined)	-3.7%[38.3 µM]	u	25.1µM*	-27.3%	-29.9	-6.1
Cc1cc(C(=O)N/N=C/c2ccc([N+](=O)[O-])cc2)c2ccccc2n1	x	x	4.1%	x	x	x
CC(C)C(=O)NCCSc1c[nH]c2ccccc12	23.8%[38.3 µM]	-17.5%	-2.6%	-2.8%	31.8	8.3
COC(=O)[C@H](COC(C)(C)C)NC(=O)O[C@@H]1C(=O)c2cc(Br)ccc2O[C@H]1c1cccc(OC)c1	8.7%	-8.8%	10.9%	x	x	x
O=C(O)c1ccc(-n2nnnc2SCc2ccccc2F)cc1	6.7%[38.3 µM]	15.8µM*	u	6.6%	-10.6	6.1
Cc1ccc(C(=O)Nc2sc(C)c(C)c2C(=O)c2ccccc2)cc1	8.3%	20µM*	10µM*	1.3%	-27.8	2.8
CCOC(=O)c1c(NC(=O)c2ccccc2Cl)sc2c1CCc1ccccc1-2	5.8%	u	u	-3.8%	-3.0	x
CCOC(=O)C1=C(C)NC2=C(C(=O)c3ccccc32)C1c1ccc(O)cc1 (centres undefined)	6.8%	-10.9%	7.1%	-4.0%	-16.0	x
Cc1ccc(C(=O)OCn2ncc(Cl)c(Cl)c2=O)cc1	-16.6%[38.3 µM]	28.2µM*	1.41µM*	-9.3%	u	-2.6
CCN1C(=O)c2ccccc2S(=O)c2ccc(C(=O)N3CCCCCC3)cc21 (centres undefined)	25.1%[38.3 µM]	-14.1%	u	-7.2%	-20.0	5.5
O=C1C2C3C=CC(C3=C3CCCCC3)C2C(=O)N1Cc1ccccc1 (centres undefined)	47.7%[38.3 µM]	-23.1%	6.31µM*	-14.4%	-18.3	8.3
CN1CCN(/C=N/c2sc3c(c2C#N)CCCCC3)CC1	-9.1%[38.3 µM]	-15.9%	10µM*	-0.5%	16.5	-11.4
CCOc1ccccc1C(=O)Oc1c(S(=O)(=O)c2ccc(C)cc2)c(C)nn1-c1ccccc1	x	x	x	x	x	6.7
CCN(Cc1ccccc1)C(=O)CSc1nncn1C	-1.5%	x	31.6µM*	x	x	x
O=C(NC(=S)NCC1CCCO1)c1ccc(Cl)cc1Cl (centres undefined)	2.5%	-5.3%	-9.5%	-5.8%	u	x
COc1ccc(N(Cc2cc(=O)[nH]c3ccccc23)C(=O)c2ccco2)cc1	7.1%[38.3 µM]	-12.6%	14.1µM*	-19.5%	-0.9	-0.2
SMILES	IMPase Li inh	HPGD inh	ALDH1A1 inh	12-hLO inh	PNC assembly inh	IMPase cell inh
COc1ccc(NC(=O)CCCn2c(=O)c3sccc3n(Cc3ccccc3)c2=O)cc1	u	-1.7%	7.7%	-2.0%	-28.0	0.5
C=CCOC(=O)/C(=C\c1ccccc1)NC(=O)c1ccco1	2.2%	-9.7%	1.1%	-1.9%	-16.4	x
CCc1c2c(nc3ccc(OC)cc13)OC(C)C2 (centres undefined)	-9.6%	-14.2%	0.5%	2.7%	x	x
CN1C(=O)c2ccc(C(=O)NC3CCCCC3)cc2C1=O	u	-10.9%	u	5.1%	16.0	2.2
O=C(CCC(=O)OCC(=O)c1ccc(Cl)cc1Cl)Nc1cccc2cccnc12	-4.0%[38.3 µM]	-17.1%	28.2µM*	-6.5%	26.1	-12.6
COc1ccc2[nH]c(=O)c(CN(Cc3nnnn3Cc3ccccc3)CC3CCCO3)cc2c1 (centres undefined)	-5.5%[38.3 µM]	-24.9%	u	-10.7%	28.3	-0.2
Cc1ccccc1CSCCNS(C)(=O)=O	7.6%[38.3 µM]	1.8%	-6.9%	-2.3%	9.1	-5.9
O=C(c1ccccc1)c1cc(Cl)ccc1N1C(=O)C=CC1=O	22.6%	x	10µM*	x	x	x
CCN1C(C)=C(C(=O)OC)C(c2ccccc2)N2C(=O)[C@](O)(C(=O)OC)CC(C(C)=O)=C12 (some centres undefined)	x	x	-1.4%[13.5 µM]	x	x	x
CCc1ccc(NC(=O)C(=O)NCCN2CCN(S(C)(=O)=O)CC2)cc1	-6.1%	x	-1.2%	x	x	x
CCn1c(SCC(=O)c2ccc3c(c2)OCCO3)nnc1-c1ccco1	21.3%[38.3 µM]	u	u	0.0%	-85.7*	-8.8
Cc1onc(-c2c(Cl)cccc2Cl)c1C(=O)NCCc1ccc(S(N)(=O)=O)cc1	22.0%[38.3 µM]	31.6µM*	3.1%	5.3%	6.9	8.2
O=C(CCN1CCCCC1)NNC(=S)NC(=O)c1ccc(Br)cc1	14.5%	x	28.2µM*	x	x	x
CC1CCN(C(=O)c2ccc(NC(=O)C3CCCO3)cc2)CC1 (centres undefined)	15.2%[38.3 µM]	0.708µM*	u	-4.3%	u	-4.2
Cc1ccc2oc(-c3ccccc3)c(O)c(=O)c2c1	0.0%	-4.5%	-0.5%	-15.7%	x	-10.4
O=C(Cc1ccccc1)N/N=C/c1cccs1	-8.6%[38.3 µM]	-12.3%	-0.6%	1.0%	22.2	-11.1
COc1ccc(C(=O)CNc2ccccc2CO)cc1	-11.4%	x	14.1µM*	x	x	x
Cc1[nH]c2ccccc2c1C(=O)CSC(=S)N(C)C1CCCCC1	6.3%	-6.6%	u	-2.9%	u	x
COCCn1c(-c2ccccc2)csc1=Nc1cccnc1	16.4%	x	6.8%	x	x	x
CCn1c(CNc2ccc(Cl)cc2)nnc1SCC(=O)OC1CCCCC1	3.9%	-18.5%	u	-0.9%	-6.4	15.3
Cc1ccc(S(=O)(=O)NCC2CCC(C(=O)NCCCOC(C)C)CC2)cc1 (centres undefined)	-3.7%	-25.3%	0.708µM*	-2.8%	u	x
Nn1c(SCC(=O)Nc2ccc3c(c2)OCO3)nnc1-c1ccncc1	-11.1%[38.3 µM]	-8.7%	10.2%	-4.7%	33.8	u
Clc1ccc(-c2ccc(C=Nc3ccc(N4CCOCC4)cc3)o2)c(Cl)c1	-11.5%	x	-3.5%	x	x	x

High-throughput results (PubChem)
